In PMC4336329 (PLoS ONE, 2015):
Out of some 310,000 compounds screened, about 14,000 (4.5%) showed an effect of 50% or more. The effect is printed as a negative number. The sample holds strong results, similar compounds and a random draw of the others, so the mix is not that of the screen.

Target: human ether-à-go-go-related gene (hERG) potassium channel (human, UniProt Q12809)
Assay: primary screen, population patch clamp on CHO cells stably expressing hERG; higher = less effect of the substance
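Also: peak tail current of the secondary pulse compared with the same well before compound.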

Sequence of human ether-à-go-go-related gene (hERG) potassium channel (Q12809 whole entry, looked up): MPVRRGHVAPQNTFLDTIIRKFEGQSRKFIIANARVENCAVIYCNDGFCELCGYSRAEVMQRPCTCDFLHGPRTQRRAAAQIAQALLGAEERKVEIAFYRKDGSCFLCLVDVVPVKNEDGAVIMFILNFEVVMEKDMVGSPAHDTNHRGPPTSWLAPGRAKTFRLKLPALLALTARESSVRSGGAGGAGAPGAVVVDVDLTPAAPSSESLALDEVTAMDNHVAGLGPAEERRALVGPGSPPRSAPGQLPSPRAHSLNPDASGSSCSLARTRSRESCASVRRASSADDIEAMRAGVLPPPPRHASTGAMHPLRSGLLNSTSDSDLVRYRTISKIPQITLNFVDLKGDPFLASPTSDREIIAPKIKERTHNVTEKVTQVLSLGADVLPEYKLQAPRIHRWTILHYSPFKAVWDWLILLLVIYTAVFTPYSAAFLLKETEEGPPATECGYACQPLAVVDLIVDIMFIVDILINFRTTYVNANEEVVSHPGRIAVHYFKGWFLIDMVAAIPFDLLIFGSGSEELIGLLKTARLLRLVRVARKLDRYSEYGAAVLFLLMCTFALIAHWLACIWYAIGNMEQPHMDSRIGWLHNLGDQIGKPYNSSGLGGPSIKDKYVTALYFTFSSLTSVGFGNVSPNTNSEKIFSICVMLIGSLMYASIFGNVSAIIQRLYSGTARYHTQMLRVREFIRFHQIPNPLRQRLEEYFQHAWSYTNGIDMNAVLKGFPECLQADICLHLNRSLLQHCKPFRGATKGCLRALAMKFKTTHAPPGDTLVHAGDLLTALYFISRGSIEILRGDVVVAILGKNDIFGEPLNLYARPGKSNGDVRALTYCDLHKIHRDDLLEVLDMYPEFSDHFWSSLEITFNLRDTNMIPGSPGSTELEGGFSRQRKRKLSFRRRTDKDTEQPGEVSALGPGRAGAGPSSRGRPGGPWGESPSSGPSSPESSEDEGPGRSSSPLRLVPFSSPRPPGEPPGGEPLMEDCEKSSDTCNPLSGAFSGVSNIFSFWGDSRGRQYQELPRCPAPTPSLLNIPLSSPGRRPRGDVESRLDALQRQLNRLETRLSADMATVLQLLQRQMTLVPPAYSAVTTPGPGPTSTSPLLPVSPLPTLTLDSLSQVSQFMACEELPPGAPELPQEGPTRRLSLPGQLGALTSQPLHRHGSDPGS

Row | Structure (SMILES) | hERG current change (%, negative = inhibition) at 10uM
1 | CCC(C)NCC(=O)Nc1cc(S(=O)(=O)N(CC)c2ccccc2)ccc1Cl (stereo not shown) | -78.8%
2 | O=C(N/N=C\c1cc(Br)cs1)c1ccncc1 | -6.73%
3 | C[C@H](NC(=O)[C@@H]1Cc2ccccc2CN1)C(=O)Nc1ccc2c(c1)OCCO2 | 3.18%
4 | O=C(CSc1nnc(COc2ccc(Cl)cc2)o1)N1CCN(c2ccccc2)CC1 | -1.37%
5 | Cc1cc(Br)ccc1NC(=O)CN(C)C(=O)CCSc1ccc(F)cc1 | 0.468%
6 | COc1cccc(OC)c1C(=O)N1CCN(c2ccccn2)CC1 | 11%
7 | Cc1c(C(=O)N2CCN(C(=O)c3ccccc3)CC2)oc2ccc(F)cc12 | -44.8%
8 | COc1ccccc1CNC(=O)CN1CCC(NC(=O)c2ccccc2F)CC1.Cl | -14.5%
9 | CCCCN(C(=O)CN1C(=O)C2CC=CCC2C1=O)c1c(N)n(CCC)c(=O)[nH]c1=O (stereo not shown) | 4.14%
10 | COc1ccc(CNC(=O)CCn2c(=O)c3cccn3c3ccc(F)cc32)cc1 | -7.82%
11 | COc1cccc(NC(=O)N(CCCN2CCOCC2)C(C)c2cc3cccc(OC)c3o2)c1 (stereo not shown) | -29.4%
12 | Cn1c(=O)c2c(nc(CN3CCN(Cc4ccccc4)CC3)n2Cc2cccc(Cl)c2)n(C)c1=O | -59.2%
13 | COCCNc1nc(SCC(=O)N2CCN(c3ccccc3OC)CC2)nc2ccccc12 | -88.6%
14 | CN(C)/C=N/c1ncn(-c2ncc(C(F)(F)F)cc2Cl)n1 | 17.5%
15 | COc1ccc([N+](=O)[O-])cc1NC(=O)C(C)OC(=O)C1CC(=O)N(Cc2ccco2)C1 (stereo not shown) | -57.4%
16 | COc1ccc(CNC(=O)COC(=O)c2[nH]c(C)c(C(C)=O)c2C)cc1OC | 1.28%
17 | COC(=O)c1ccc(N2C(=O)CC(N3CCN(c4ccccc4)CC3)C2=O)cc1 (stereo not shown) | 11.1%
18 | O=C(Cn1nnc(N2CCCC2)n1)N/N=C/c1ccc(Cl)cc1 | 13.1%
19 | CC(C)n1c(SCC(=O)Nc2nc3c(s2)CCCC3)nc2c1c(=O)n(C)c(=O)n2C | -59.2%
20 | O=[N+]([O-])c1ccc(S(=O)(=O)Nc2ccc(-c3ccc(N4CCCC4)nn3)cc2)cc1 | -8.67%

Row | Structure (SMILES) | hERG current change (%, negative = inhibition) at 10uM
21 | CC(C)(C)NC(=O)NC(=O)CN1CCN(Cc2ccccc2)CC1 | -1.77%
22 | O=C(Nc1cccc(S(=O)(=O)N2CCOCC2)c1)c1ccc(N2CCCC2=O)cc1 | 8.25%
23 | CCOC(=O)c1sc2ncnc(N3CCN(CC)CC3)c2c1C | -63.9%
24 | CN(Cc1cn(Cc2ccccc2)nc1-c1ccc2c(c1)OCO2)Cc1nccn1C | -32.7%
25 | CCOc1ccc2nc(NC(=S)N(C)C)sc2c1 | 13%
26 | CCCOC(=O)c1cccc(NC(=O)COc2ccc([N+](=O)[O-])cc2)c1 | -26.9%
27 | COc1cc(NC(=O)Cc2c(C(=O)O)n(C)c3ccccc23)cc(OC)c1OC | 35%
28 | CCn1c(=S)sc2c(=O)n(CC(=O)NCCCc3ccccc3)c(C)nc21 | 18.8%
29 | Fc1cccc(Cl)c1Cn1nnc2c(-n3ccnc3)ncnc21 | 0.152%
30 | O=C(c1ccc(F)cc1)N1CCCC(c2ccccc2)C1 (stereo not shown) | 15.8%
31 | Cc1cccc(NC(=S)N(CCCN2CCOCC2)C(C)c2cc3ccccc3o2)c1C (stereo not shown) | -20.9%
32 | O=C(NCc1ccccc1)/C(=C\c1ccc([N+](=O)[O-])cc1)NC(=O)c1ccco1 | -60.9%
33 | CCCCN1Cc2c(nc3cc(-c4ccccc4)[nH]n3c2=O)C1=O | 6.51%
34 | CCOCCCNC(=O)C(c1ccccc1)N(Cc1cccs1)C(=O)c1ccccc1O (stereo not shown) | 14.3%
35 | COc1cccc(CNCC(O)(c2ccc(Cl)cc2)c2ccc(Cl)cc2)c1 | -12.2%
36 | CCOC(=O)N1CCN(Cc2cn3ccccc3n2)CC1.O=C(O)C(=O)O | 21.9%
37 | CC1CCCCN1CCNc1nc(=S)[nH]c2ccccc12 (stereo not shown) | -67.5%
38 | Cc1oc(-c2ccccc2)nc1CS(=O)CC(=O)NC1CCCCCC1 (stereo not shown) | -11.5%
39 | O=S1(=O)c2cccc3cccc(c23)N1Cc1ccc(-c2nnco2)cc1 | 7.2%
40 | CCN(CC)CCNC(=O)c1ccc(NC(=O)C2CCN(c3ncnc4sc(C)c(C)c34)CC2)cc1 | -29.8%

Row | Structure (SMILES) | hERG current change (%, negative = inhibition) at 10uM
41 | Cc1cccc(NC(=O)c2ccccc2NC(=O)Cc2ccccc2)c1C | 4.93%
42 | COc1ccc(CN2CCN(CCCc3ccccc3)C(CCO)C2)c(OC)c1 (stereo not shown) | -72.9%
43 | Clc1cccc(N/N=C/c2ccncc2)c1 | -10.2%
44 | COc1cccc(-c2nnc(NC(=O)c3ccc4ncsc4c3)o2)c1 | -8.13%
45 | CCOc1ccc(/C=N/NC(=O)CN2CCSCC2)cc1 | 1.7%
46 | COc1cc(CN2CCCC(CO)(Cc3ccccc3F)C2)ccc1O (stereo not shown) | -22.5%
47 | COCCn1nnnc1C(c1ccccc1)N1CCN(C(=O)c2ccco2)CC1.Cl (stereo not shown) | 16.7%
48 | O=C(O)CC1S/C(=N/N=C/C=C/c2ccccc2)NC1=O (stereo not shown) | 0.632%
49 | CCN(CC)c1ccc(C2C(C(C)=O)C(=O)CC(C)(O)C2C(C)=O)cc1 (stereo not shown) | -13.4%
50 | Cc1ccccc1-n1c(C)c(C#N)c(=O)c(-[n+]2ccccc2)c1[S-] | 23.4%
51 | COc1cc(C(C)=O)ccc1OCC(O)CN1CCN(c2ccccc2)CC1 (stereo not shown) | -31.5%
52 | O=c1[nH]c(N/N=C/c2cc3c(cc2[N+](=O)[O-])OCO3)nc2ccccc12 | -0.00362%
53 | C=CCn1c(SCc2ccc(C#N)cc2)nnc1-c1cccc(Cl)c1 | -72.7%
54 | O=C(NCC(c1cccs1)N1CCOCC1)c1ccccc1NS(=O)(=O)c1ccc(Br)cc1 (stereo not shown) | -38.4%
55 | O=C(CSc1nc2ccccc2c(=O)n1Cc1ccco1)NCc1ccco1 | -65.4%
56 | Cc1ccccc1NC(=O)c1[nH]cnc1C(=O)NN | 9.21%
57 | O=c1c(NCCc2ccc(Cl)cc2)c(-c2ccccc2)c1=O | 5.81%
58 | COc1ccccc1CNC(=O)CCCOc1cc(=O)n(C)c2ccccc12 | 4.57%
